# Test results as given in PubChem BioAssay (Tox21).
# Records with an inconclusive call do not appear. Where a call stands in place of a potency, no number is given. Calls of active or inactive are those of the source. Unless noted, calls follow the shape of the dose curve; as a rule, active = well fitted curve in the direction sought with a large enough effect in the repeat runs; inconclusive = weak or mixed curves; inactive = no such curve, though single readings can be large; an effect the other way counts as inactive or inconclusive.
# Columns and labels:
# [1] = qHTS assay to identify small molecule antagonists of the sonic hedgehog signaling (Shh) pathway (AID 1259369; calls by dose curve; also: nearly all actives have a fitted effect of over 45% in size; also: potency is read from the fitted curve at half-maximal effect)
# How it was run: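 Antagonist mode: compound added to 3T3 Gli1-Luc cells followed by conditioned-medium stimulation, 24 h at 37 C, 5% CO2. Inhibition taken as loss of Gli1-driven luciferase luminescence.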
# [2] = molecular target: Estrogen receptor beta (Homo sapiens) (UniProt Q92731); experiment: qHTS assay to identify small molecule agonists of the estrogen receptor beta (ER-beta) signaling pathway (AID 1259377; active = well fitted activation curve with a large enough effect in the signal ratio in the repeat runs, not every such curve was filed as active; the % refers to the signal ratio; also: potency is read from the fitted curve at half-maximal effect)
# Estrogen receptor beta (Homo sapiens), sequence (Q92731 whole entry, looked up): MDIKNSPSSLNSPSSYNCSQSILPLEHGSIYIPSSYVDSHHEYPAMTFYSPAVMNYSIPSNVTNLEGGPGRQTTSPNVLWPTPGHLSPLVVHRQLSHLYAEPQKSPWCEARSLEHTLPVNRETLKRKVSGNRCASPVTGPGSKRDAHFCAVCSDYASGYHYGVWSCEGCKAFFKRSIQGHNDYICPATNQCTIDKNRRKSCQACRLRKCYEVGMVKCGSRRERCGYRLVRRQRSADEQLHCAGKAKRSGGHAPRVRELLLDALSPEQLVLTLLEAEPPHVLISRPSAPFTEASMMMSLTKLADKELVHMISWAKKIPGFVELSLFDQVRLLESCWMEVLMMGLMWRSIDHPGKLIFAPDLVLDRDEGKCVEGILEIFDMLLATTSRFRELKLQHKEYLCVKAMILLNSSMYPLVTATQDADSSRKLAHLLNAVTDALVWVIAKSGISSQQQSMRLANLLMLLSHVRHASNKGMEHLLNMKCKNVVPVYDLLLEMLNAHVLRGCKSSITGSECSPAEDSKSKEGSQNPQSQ
# How it was run: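 A UAS-controlled beta-lactamase reporter in ER-beta-UAS-bla HEK293T cells reports receptor activation. Compounds act for 16 hr at 37C in 2% charcoal-stripped serum, and a FRET substrate is read by fluorescence after 2 hours.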
# [3] = molecular target: Estrogen receptor beta (Homo sapiens) (UniProt Q92731); experiment: qHTS assay to identify small molecule antagonists of the estrogen receptor beta (ER-beta) signaling pathway (AID 1259378; active = well fitted inhibition curve with a large enough effect in the signal ratio in the repeat runs, not every such curve was filed as active; the % refers to the signal ratio; also: potency is read from the fitted curve at half-maximal effect)
# How it was run: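 ER-beta-UAS-bla HEK293T cells in 2% charcoal-stripped FBS medium treated with compound plus 1nM final 17-beta-estradiol for 16 hr at 37C. Beta-lactamase reporter read by FRET substrate fluorescence after 2 hours at room temperature.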
# [4] = qHTS assay to identify small molecule agonists of the estrogen receptor beta (ER-beta) signaling pathway - cell viability counter screen (AID 1259380); also: nearly all actives have a fitted effect of over 30% in size
# How it was run: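 Cell viability counter screen: CellTiter-Glo luminescence (30 min, room temperature) measured in the same wells as the beta-lactamase readout, after 16 hr compound exposure at 37C of ER-beta-bla HEK293T cells in 2% charcoal-stripped FBS medium.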
# [5] = qHTS assay to identify small molecule antagonists of the estrogen receptor beta (ER-beta) signaling pathway - cell viability counter screen (AID 1259382); also: series mostly up to about 92 µM; nearly all actives have a fitted effect of over 55% in size
# How it was run: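 Cytotoxicity was measured in the same wells by CellTiter-Glo luminescence after 30 min at room temperature. Cells were ER-beta-bla HEK293T in charcoal-stripped serum, given compound together with 1 nM E2 and incubated 16 h at 37C.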
# [6] = molecular target: Estrogen receptor (Homo sapiens) (UniProt P03372); experiment: qHTS assay to identify small molecule agonists of the estrogen receptor alpha (ER-alpha) signaling pathway in the presence of an antagonist (AID 1259383; calls by dose curve; also: top concentration of the series differs between compounds; nearly all actives have a fitted effect of over 15% in size)
# Estrogen receptor (Homo sapiens), sequence (P03372 whole entry, looked up): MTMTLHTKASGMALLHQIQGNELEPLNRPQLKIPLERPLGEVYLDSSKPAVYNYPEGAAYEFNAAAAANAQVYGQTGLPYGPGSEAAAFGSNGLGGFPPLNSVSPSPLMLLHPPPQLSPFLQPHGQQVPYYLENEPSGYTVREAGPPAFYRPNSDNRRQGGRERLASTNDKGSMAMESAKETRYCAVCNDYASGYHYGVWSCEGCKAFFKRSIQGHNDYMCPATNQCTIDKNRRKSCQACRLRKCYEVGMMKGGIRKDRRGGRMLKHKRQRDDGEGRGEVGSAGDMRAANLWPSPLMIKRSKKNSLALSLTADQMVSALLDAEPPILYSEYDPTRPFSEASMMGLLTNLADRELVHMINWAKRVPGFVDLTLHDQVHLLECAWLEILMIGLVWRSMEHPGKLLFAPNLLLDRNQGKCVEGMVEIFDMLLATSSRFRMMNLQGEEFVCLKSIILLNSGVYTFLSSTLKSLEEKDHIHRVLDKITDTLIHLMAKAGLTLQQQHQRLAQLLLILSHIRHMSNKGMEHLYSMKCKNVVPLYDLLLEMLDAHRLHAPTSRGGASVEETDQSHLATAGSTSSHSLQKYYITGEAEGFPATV
# How it was run: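 Agonist-mode confirmation run in the presence of 10.0nM (final) ICI-182,780 antagonist. The reporter was ERE-driven luciferase in VM7Luc4E2 cells, grown in charcoal-stripped serum. Cells were exposed to 15-concentration compound series for 22hr, then ONE-Glo luminescence was read.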
# [7] = qHTS assay to identify small molecule agonists or antagonists of the thyroid stimulating hormone receptor (TSHR) signaling pathway - wild type cell line counter screen (AID 1259384; calls by dose curve)
# How it was run: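 Wild-type Hek293 cells, 800/well, 18 h at 37C, then compound with Ro20-1724 for 30 min RT. cAMP by HTRF (cAMP-d2/anti-cAMP cryptate), 1 h RT, fluorescence read. 15 concentrations, triplicates.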
# [8] = qHTS assay to identify small molecule agonists of the estrogen receptor alpha (ER-alpha) signaling pathway in the presence of an antagonist - cell viability counter screen (AID 1259386); also: series mostly up to about 92 µM; nearly all actives have a fitted effect of over 30% in size
# How it was run: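 Compounds tested at 15 concentrations for 22 h at 37C alongside 10.0nM (final) ICI-182,780 antagonist, in VM7Luc4E2 cells grown in phenol red-free, charcoal-stripped medium. Viability read by CellTiter-Fluor fluorescence after 1 h reagent incubation.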
# [9] = molecular target: Progesterone receptor (Homo sapiens) (UniProt P06401); experiment: qHTS assay to identify small molecule agonists of the progesterone receptor (PR) signaling pathway (AID 1346784; calls by dose curve; also: nearly all actives have a fitted effect of over 30% in size; also: potency is read from the fitted curve at half-maximal effect)
# Progesterone receptor (Homo sapiens), sequence (P06401 whole entry, looked up): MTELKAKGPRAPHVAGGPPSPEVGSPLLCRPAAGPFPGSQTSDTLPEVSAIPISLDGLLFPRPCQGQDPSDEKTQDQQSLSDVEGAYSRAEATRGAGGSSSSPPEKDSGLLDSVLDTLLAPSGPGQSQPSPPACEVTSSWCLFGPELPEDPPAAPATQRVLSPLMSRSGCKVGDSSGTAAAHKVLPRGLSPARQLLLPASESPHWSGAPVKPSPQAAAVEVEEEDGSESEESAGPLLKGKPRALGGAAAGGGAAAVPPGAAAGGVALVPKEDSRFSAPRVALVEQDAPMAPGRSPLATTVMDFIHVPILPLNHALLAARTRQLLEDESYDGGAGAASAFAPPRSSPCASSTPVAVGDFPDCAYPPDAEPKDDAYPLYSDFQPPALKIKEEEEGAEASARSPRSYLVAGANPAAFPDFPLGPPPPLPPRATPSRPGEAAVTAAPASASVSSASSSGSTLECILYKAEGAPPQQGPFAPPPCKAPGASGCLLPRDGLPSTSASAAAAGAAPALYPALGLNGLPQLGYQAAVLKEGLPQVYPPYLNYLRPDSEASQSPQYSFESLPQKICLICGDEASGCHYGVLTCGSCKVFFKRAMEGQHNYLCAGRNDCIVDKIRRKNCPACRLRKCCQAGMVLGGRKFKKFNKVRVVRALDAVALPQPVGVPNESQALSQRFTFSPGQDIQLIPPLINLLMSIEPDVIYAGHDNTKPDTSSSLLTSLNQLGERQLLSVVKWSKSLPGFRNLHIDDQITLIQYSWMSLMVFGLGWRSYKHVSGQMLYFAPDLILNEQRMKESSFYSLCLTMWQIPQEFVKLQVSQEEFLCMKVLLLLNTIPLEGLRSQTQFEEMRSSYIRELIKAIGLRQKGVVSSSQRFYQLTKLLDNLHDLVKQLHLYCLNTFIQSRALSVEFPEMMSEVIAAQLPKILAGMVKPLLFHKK
# How it was run: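 Agonist mode, quantitative HTS format in a HEK 293T line expressing a UAS-controlled beta-lactamase reporter; 16 hr compound exposure at 37C in 2% charcoal-stripped FBS, then LiveBLAzer B/G FRET fluorescence.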
# [10] = molecular target: Progesterone receptor (Homo sapiens) (UniProt P06401); experiment: qHTS assay to identify small molecule antagonists of the progesterone receptor (PR) signaling pathway (AID 1346795; active = well fitted inhibition curve with a large enough effect in the signal ratio in the repeat runs, not every such curve was filed as active; the % refers to the signal ratio; also: potency is read from the fitted curve at half-maximal effect)
# How it was run: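 HEK293T PR-UAS-bla reporter cells in charcoal-stripped serum (2%) received compound after a 6 hr settling period, followed by R5020 agonist at 1 nM final; 16 hr incubation preceded the FRET substrate step and fluorescence measurement.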
# [11] = qHTS assay to identify small molecule antagonists of the progesterone receptor (PR) signaling pathway - cell viability counter screen (AID 1346798); also: nearly all actives have a fitted effect of over 50% in size; also: potency is read from the fitted curve at half-maximal effect
# How it was run: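 Same-well multiplex: after 16 hr at 37C with compound and R5020 stimulation, HEK293T cells carrying a UAS-bla reporter received LiveBLAzer substrate (2 hr RT), then CellTiter-Glo (30 min RT) for luminescent viability.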
# [12] = qHTS assay to identify small molecule agonists of the progesterone receptor (PR) signaling pathway - cell viability counter screen (AID 1346799; calls by dose curve; also: nearly all actives have a fitted effect of over 45% in size)
# How it was run: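 Counter screen for cytotoxicity: compound-treated PR-UAS-bla HEK293T cells (16 hr, 37C, 5% CO2) were assayed with CellTiter-Glo, luminescence measured after 30 min at room temperature.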
# [13] = qHTS assay to identify small molecule antagonists of the TGF-beta/Smad signaling pathway - cell viability counter screen (AID 1346824); also: nearly all actives have a fitted effect of over 50% in size
# How it was run: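 SBE-bla HEK 293T cells, incubated overnight, then compound plus 0.25 ng/mL TGF-beta1 (stock added) for 5 hr at 37 C. Viability was read in the same wells by CellTiter-Glo luminescence after 30 min at room temperature.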
# [14] = qHTS assay to identify small molecule agonists of the TGF-beta/Smad signaling pathway - cell viability counter screen (AID 1346829); also: top concentration of the series differs between compounds; nearly all actives have a fitted effect of over 45% in size
# How it was run: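 In parallel with the Smad reporter read, viability of HEK 293T cells stably carrying SBE-bla is quantified by ATP luminescence following 5 hr compound treatment.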
# [15] = molecular target: Thyrotropin-releasing hormone receptor (Homo sapiens) (UniProt P34981); experiment: qHTS assay to identify small molecule agonists of the thyrotropin-releasing hormone receptor (TRHR) signaling pathway (AID 1346891; calls by dose curve;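 also: HEK293 cells expressing TRHR with calcium dye readout; series mostly up to about 58 µM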)
# Thyrotropin-releasing hormone receptor (Homo sapiens), sequence (P34981 whole entry, looked up): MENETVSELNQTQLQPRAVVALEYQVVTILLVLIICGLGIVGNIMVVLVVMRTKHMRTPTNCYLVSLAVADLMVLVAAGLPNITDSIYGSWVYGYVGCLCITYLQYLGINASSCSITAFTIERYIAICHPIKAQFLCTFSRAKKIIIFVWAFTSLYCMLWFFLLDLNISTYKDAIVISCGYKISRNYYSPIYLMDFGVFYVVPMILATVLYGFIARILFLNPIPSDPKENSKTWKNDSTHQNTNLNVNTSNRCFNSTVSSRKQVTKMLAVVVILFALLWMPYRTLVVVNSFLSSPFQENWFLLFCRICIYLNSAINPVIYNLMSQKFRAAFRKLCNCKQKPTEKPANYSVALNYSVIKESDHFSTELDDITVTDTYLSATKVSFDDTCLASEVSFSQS
# How it was run: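 Agonist-mode calcium mobilisation screen: TRHR-transfected HEK293 cells cultured overnight (18 h), dye-loaded for 2 h at 37 °C, exposed to compounds, and monitored by fluorescence for 3 min.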
# [16] = qHTS assay to identify small molecule agonists of the androgen receptor (AR) signaling pathway in the presence of an antagonist - cell viability counter screen (AID 1259379);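 also: MDA-kb2 human breast cancer cells carrying an MMTV luciferase reporter; series mostly up to about 92 µM; nearly all actives have a fitted effect of over 25% in size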
# How it was run: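 Cytotoxicity counter-screen run in the same wells as the nilutamide-challenged (3.0 µM final) AR agonist assay in MDA-kb2 cells. Compounds tested at 15 concentrations for 16 h, 37 °C without CO2; CellTiter-Fluor fluorescence read.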
# [17] = molecular target: Thyrotropin receptor (Homo sapiens) (UniProt P16473); experiment: qHTS assay to identify small molecule antagonists of the thyroid stimulating hormone receptor (TSHR) signaling pathway (AID 1259385; calls by dose curve; also: nearly all actives have a fitted effect of over 20% in size)
# Thyrotropin receptor (Homo sapiens), sequence (P16473 whole entry, looked up): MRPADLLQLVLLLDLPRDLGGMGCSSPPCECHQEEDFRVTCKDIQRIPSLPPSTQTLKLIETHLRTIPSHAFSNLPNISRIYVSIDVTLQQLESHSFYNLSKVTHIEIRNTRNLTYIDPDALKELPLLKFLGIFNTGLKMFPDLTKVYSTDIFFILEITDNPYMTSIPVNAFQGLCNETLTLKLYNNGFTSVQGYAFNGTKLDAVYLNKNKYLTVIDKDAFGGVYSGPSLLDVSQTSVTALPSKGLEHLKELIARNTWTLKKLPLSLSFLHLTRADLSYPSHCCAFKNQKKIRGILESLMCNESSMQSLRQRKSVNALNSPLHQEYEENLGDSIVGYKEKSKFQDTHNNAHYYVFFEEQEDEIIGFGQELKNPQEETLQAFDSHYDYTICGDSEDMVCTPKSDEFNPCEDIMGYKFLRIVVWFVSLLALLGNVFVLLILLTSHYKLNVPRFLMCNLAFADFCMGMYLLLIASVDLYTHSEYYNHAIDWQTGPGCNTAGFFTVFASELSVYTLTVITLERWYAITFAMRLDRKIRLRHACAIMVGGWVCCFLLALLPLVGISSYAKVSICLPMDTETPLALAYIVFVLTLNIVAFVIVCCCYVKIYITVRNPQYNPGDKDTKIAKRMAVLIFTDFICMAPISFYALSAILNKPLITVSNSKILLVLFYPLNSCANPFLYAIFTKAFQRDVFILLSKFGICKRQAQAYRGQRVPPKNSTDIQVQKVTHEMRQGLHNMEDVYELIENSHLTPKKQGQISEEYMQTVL
# How it was run: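 TSHR-HEK293 cells (800/well) plated 18 h, then compounds with Ro20-1724 and TSH at 1.5 ng/mL final, 30 min at room temperature. cAMP quantified by HTRF (cAMP-d2/anti-cAMP-cryptate, 1 h); 15 concentrations in triplicate.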
# [18] = qHTS assay to identify small molecule agonists of the TGF-beta/Smad signaling pathway (AID 1346859; active = well fitted activation curve with a large enough effect in the signal ratio in the repeat runs, not every such curve was filed as active; the % refers to the signal ratio; also: series mostly up to about 77 µM)
# How it was run: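 Smad-responsive beta-lactamase reporter cells (HEK 293T) received compounds from DMSO stocks after overnight attachment, were incubated 5 hr, then treated 2 hr with FRET substrate before dual-emission fluorescence measurement (405 nm excitation).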
# [19] = molecular target: Thyrotropin-releasing hormone receptor (Homo sapiens) (UniProt P34981); experiment: qHTS assay to identify small molecule antagonists of the thyrotropin-releasing hormone receptor (TRHR) signaling pathway (AID 1346877; active = well fitted inhibition curve with a large enough effect in the repeat runs, not every such curve was filed as active; also: potency is read from the fitted curve at half-maximal effect)
# How it was run: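 Antagonist mode: after a 5 min room-temperature compound exposure, cells were stimulated with 1 nM (final) TRH. Dye-loaded TRHR-HEK293 cells were used, and calcium-dependent fluorescence was followed for 3 min, with 15-point titrations run in triplicate.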
# [20] = molecular target: Androgen receptor (Homo sapiens) (UniProt P10275); experiment: qHTS assay to identify small molecule agonists of the androgen receptor (AR) signaling pathway in the presence of an antagonist (AID 1259381; calls by dose curve; also: nearly all actives have a fitted effect of over 15% in size; also: potency is read from the fitted curve at half-maximal effect)
# Androgen receptor (Homo sapiens), sequence (P10275 whole entry, looked up): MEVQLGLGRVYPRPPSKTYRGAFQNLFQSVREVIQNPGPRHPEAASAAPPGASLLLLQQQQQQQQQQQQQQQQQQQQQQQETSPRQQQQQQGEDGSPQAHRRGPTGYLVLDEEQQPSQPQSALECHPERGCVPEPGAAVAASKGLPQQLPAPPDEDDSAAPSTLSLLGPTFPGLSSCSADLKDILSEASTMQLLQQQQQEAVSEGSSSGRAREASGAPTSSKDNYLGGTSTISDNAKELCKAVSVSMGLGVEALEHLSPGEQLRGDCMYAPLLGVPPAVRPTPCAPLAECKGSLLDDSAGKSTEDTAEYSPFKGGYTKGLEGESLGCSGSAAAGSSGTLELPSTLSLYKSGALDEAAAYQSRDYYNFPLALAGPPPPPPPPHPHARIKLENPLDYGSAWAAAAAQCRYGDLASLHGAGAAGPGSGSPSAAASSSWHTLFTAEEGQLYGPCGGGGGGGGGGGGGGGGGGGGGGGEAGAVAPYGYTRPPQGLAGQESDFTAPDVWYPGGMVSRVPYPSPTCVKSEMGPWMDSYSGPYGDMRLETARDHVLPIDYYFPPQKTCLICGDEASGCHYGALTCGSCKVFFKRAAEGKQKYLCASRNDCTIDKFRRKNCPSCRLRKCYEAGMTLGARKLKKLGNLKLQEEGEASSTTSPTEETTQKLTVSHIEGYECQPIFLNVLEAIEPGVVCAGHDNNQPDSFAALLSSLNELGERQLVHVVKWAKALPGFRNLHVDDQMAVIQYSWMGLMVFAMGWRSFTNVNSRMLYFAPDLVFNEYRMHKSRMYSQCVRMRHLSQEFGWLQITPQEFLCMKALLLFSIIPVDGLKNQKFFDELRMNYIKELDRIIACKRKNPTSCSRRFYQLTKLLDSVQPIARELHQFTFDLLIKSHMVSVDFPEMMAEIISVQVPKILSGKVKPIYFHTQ
# How it was run: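 Agonist-mode confirmation run against 3.0 uM final nilutamide: compounds titrated at 15 concentrations onto MDA-kb2 MMTV-luciferase reporter cells. Luminescence measured with ONE-Glo following 16 hr incubation, 37C, 0% CO2.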
SMILES,Potency [1],Potency [2],Potency [3],Potency [4],Potency [5],Potency [6],Potency [7],Potency [8],Potency [9],Potency [10],Potency [11],Potency [12],Potency [13],Potency [14],Potency [15],Potency [16],Potency [17],outcome [18],Potency [19],Potency [20]
CC(C)C(Br)C(=O)NC(N)=O (configuration not stated),inactive,inactive,inactive,inactive,inactive,inactive,inactive,inactive,inactive,inactive,inactive,inactive,inactive,inactive,inactive,–,–,–,–,–
Nc1cc(Cl)ccc1Cl,inactive,inactive,inactive,inactive,–,–,inactive,inactive,inactive,inactive,inactive,inactive,inactive,inactive,inactive,inactive,inactive,inactive,inactive,–
Cc1ccn2nc(S(=O)(=O)Nc3c(F)cccc3F)nc2n1,inactive,inactive,inactive,inactive,–,–,inactive,inactive,–,–,inactive,inactive,inactive,–,inactive,inactive,inactive,inactive,inactive,–
CC(C)C(Nc1ccc(C(F)(F)F)cc1Cl)C(=O)OC(C#N)c1cccc(Oc2ccccc2)c1 (configuration not stated),43.6 µM (active),inactive,inactive,inactive,inactive,inactive,–,inactive,inactive,–,inactive,–,inactive,–,–,–,–,inactive,–,–
Cc1c([N+](=O)[O-])cc2c(c1[N+](=O)[O-])C(C)(C)CC2(C)C,inactive,inactive,–,inactive,inactive,inactive,inactive,–,inactive,–,inactive,inactive,–,inactive,inactive,inactive,inactive,–,inactive,–
BrCC(Br)(Br)Br,inactive,inactive,inactive,inactive,inactive,inactive,–,inactive,inactive,–,–,inactive,inactive,inactive,inactive,–,–,inactive,15.7 µM (active),inactive
CCCCCCC[CH2][Sn]([Cl])([Cl])[CH2]CCCCCCC,inactive,inactive,48.5 µM (active),–,inactive,inactive,inactive,inactive,–,–,–,–,inactive,–,inactive,inactive,–,inactive,inactive,inactive
S=C=NCCc1ccccc1,inactive,inactive,30.7 µM (active),–,inactive,–,inactive,inactive,inactive,19.4 µM (active),21.7 µM (active),–,inactive,inactive,–,–,inactive,inactive,–,inactive
C[C@]12CC[C@H]3[C@@H](CCC4=CC(=O)CC[C@@H]43)[C@@H]1CC[C@@H]2OC(=O)CCc1ccco1,inactive,2.66 µM (active),–,inactive,inactive,–,inactive,inactive,0.841 µM (active),inactive,inactive,–,inactive,inactive,–,inactive,–,–,inactive,0.0237 µM (active)
